Only some compounds are listed: those with a hit (about 1.7% of all), similar ones and a draw of the others.
VHR inh abs = VHR1 phosphatase inhibitors, primary screen, biochemical, absorbance, uHTS | Dual specificity protein phosphatase 3 (Homo sapiens), P51452 | recombinant VHR phosphatase, pNPP absorbance | inhibition, % at 13.3 µM | actives 0.52% (n = 290,000) | AID 1654, 2009; in the data active = inhibition above about 50%
Target sequence (P51452 whole entry, looked up): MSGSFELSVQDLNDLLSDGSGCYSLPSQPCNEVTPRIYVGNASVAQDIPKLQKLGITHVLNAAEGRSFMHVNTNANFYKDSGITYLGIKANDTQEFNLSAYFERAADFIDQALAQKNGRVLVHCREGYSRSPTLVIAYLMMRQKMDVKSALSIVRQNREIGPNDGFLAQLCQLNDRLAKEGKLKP
PfHsp40 yeast = rescue of yeast from PfHsp40 toxicity, primary screen, S. cerevisiae, ATP luminescence; AID 504582, 2011; actives 0.68% (n = 340,000); growth rescue, % at 12.5 µM; S. cerevisiae expressing PfHsp40, growth rescue; in the data active = growth rescue above about 28%, passing the limit was not always enough; inconclusive = no clear call, values can overlap the other calls;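 note: yeast W303a lacking pdr1 and pdr3 grown in galactose medium; growth measured after three days at 30 °C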
3CLpro inhibitor = SARS-CoV 3CLpro protease inhibitors, primary screen, biochemical, quenched FRET; Replicase polyprotein 1ab (Severe acute respiratory syndrome coronavirus), P0C6X7; recombinant SARS-CoV 3CLpro, quenched FRET peptide cleavage; inhibition, % at 6 µM; actives 0.14% (n = 290,000); AID 1706, 2009; in the data active = inhibition above about 12%
Vc quorum ag = inducers of Vibrio cholerae quorum light production without autoinducers, primary screen, BH1578 luxS cqsA deficient, single point; V. cholerae BH1578 lux reporter, luminescence, 6 h; activation, % at 18.7 µM; actives 0.16% (n = 350,000); AID 588436, 2011; in the data active = activation mostly above about 9.7%, no sharp cut-off; inconclusive = no clear call, values can overlap the other calls; inactive = mostly below about 3.7%
BJeLR viability = MLPCN primary cell-based screen for lethality selective to Ras in HRASV12 cells; BJeLR (HRASV12) viability, CellTiter-Glo ATP luminescence, 48 h; inhibition, % (test concentration not listed); actives 0.17% (n = 300,000); AID 1554, 2009; in the data active = inhibition above about 50%; inconclusive = no clear call, values can overlap the other calls
MazF activator = activators of E. coli MazEF toxin-antitoxin RNase, primary screen, biochemical, fluorescence, uHTS | Endoribonuclease toxin MazF (Escherichia coli (strain K12)), P0AE70 | FAM/BHQ RNA-DNA oligo cleavage fluorescence, 5 h | activation, % at 20 µM | actives 0.32% (n = 350,000) | AID 504720, 2011; in the data active = activation above about 50%
Target sequence (P0AE70 whole entry, looked up): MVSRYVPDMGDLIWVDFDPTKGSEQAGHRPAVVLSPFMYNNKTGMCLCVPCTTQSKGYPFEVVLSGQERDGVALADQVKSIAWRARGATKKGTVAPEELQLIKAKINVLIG
Large screens that a line does not name were inactive.

Cn1c(=O)c2c(nc(Sc3ncnn3CC(=O)N3CCOCC3)n2C)n(C)c1=O	none
Cc1nn(CCO)c2ncc(C(=O)c3cc(F)ccc3O)cc12	none
Cc1cc(C(=O)NNC(=O)COc2ccccc2Cl)n[nH]1	VHR inh abs 51
O=C(O)Cc1ccc(C(=O)c2ccccc2)s1	none
CCCN(CCC)S(=O)(=O)c1cccc(C(=O)Nc2ccc3c(c2)OCO3)c1	VHR inh abs 52
S=C(NCCCCc1ccccc1)NCc1ccccc1	PfHsp40 yeast 54.6
C=C1C(=O)C23C(O)C1CCC2C12CCCC(C)(COC(C)=O)C1C(O)C3(O)OC2 (configuration not stated)	none (no result: VHR inh abs, 3CLpro inhibitor, BJeLR viability)
COc1ccc2ccccc2c1/C=N/NC(=S)Nc1cc(S(=O)(=O)N2CCOCC2)ccc1N1CCOCC1	none
COc1ccc(-c2cc(=O)oc3c(C)c(O)c(CN(C)C)cc23)cc1	PfHsp40 yeast 45 (no result: BJeLR viability)
O=C(NCCC(=O)N1CCN(c2ccccc2O)CC1)c1ccc(Br)cc1	PfHsp40 yeast 301 (no result: VHR inh abs, 3CLpro inhibitor)
CS(=O)(=O)Nc1cccc(C2=NN(S(C)(=O)=O)C(c3ccc4c(c3)OCO4)C2)c1 (configuration not stated)	none
O=C(NOC(=O)c1ccccc1)c1ccccc1	PfHsp40 yeast 239
CCn1c(SCC(=O)NC(=O)c2ccccc2OC)nc2ccccc21	none
Cc1c(N(C)S(=O)(=O)c2cc(C(=O)N3CCCC3)ccc2Cl)c(=O)n(-c2ccccc2)n1C	VHR inh abs 53
COc1ccc2c(c1)C1=C(CC2)C(c2ccc(C)cc2)NC(=S)N1 (configuration not stated)	none
Cc1ccc(C)c(S(=O)(=O)N2CCN(C(=O)c3ccc(-n4cncn4)c([N+](=O)[O-])c3)CC2)c1	none (no result: VHR inh abs, PfHsp40 yeast, 3CLpro inhibitor)
Cc1ccc(NC(=O)/C=C/c2ccc([N+](=O)[O-])s2)cc1	BJeLR viability 59
COc1cc(/C=C/C(=O)O)ccc1O	none (no result: VHR inh abs, 3CLpro inhibitor)
OC[C@@H]1CN(Cc2cccnc2)C[C@H](n2cnc3c(N4CCCC4)ncnc32)O1	none (no result: VHR inh abs, PfHsp40 yeast, 3CLpro inhibitor, BJeLR viability, MazF activator)
COc1cc(O)c(CC=C(C)C)c(O)c1C(=O)CCc1ccc(O)cc1	PfHsp40 yeast 210 (no result: 3CLpro inhibitor)
CCC1(OC(=O)CN)C(=O)OCc2c1cc1n(c2=O)Cc2cc3ccccc3nc2-1 (configuration not stated)	BJeLR viability 90
Cc1ccc(NC(=O)CN2C(=O)S/C(=C\c3cccn3-c3cccc(C(=O)O)c3)C2=O)cc1C	none (no result: VHR inh abs)
CCCCCCC/C=N/Nc1nnc(Cc2ccccc2)c(=O)[nH]1	VHR inh abs 53
O=C(O)c1ccccc1-c1ccc(/C=C/c2cc(C(F)(F)F)[nH]c(=O)n2)o1	MazF activator 745
CC1CC(=O)c2c(cc3c(-c4c(O)cc(O)c5c(O)c6c(cc45)OC(C)CC6=O)c(O)cc(O)c3c2O)O1 (configuration not stated)	PfHsp40 yeast 102
Cc1ccc(Nc2nc(Cl)c(C=O)s2)cc1Cl	MazF activator 53
O=C(C1CCN(C2CC(=O)N(c3cccc(Cl)c3)C2=O)CC1)N1CCCC1 (configuration not stated)	PfHsp40 yeast 468
Cc1ccc(-n2nnnc2SC(C)C(N)=O)c(C)c1 (configuration not stated)	Vc quorum ag 16.7
Cc1cccc(N2C(=O)C(O)=C(C(=O)c3cccs3)C2c2ccc(C(C)C)cc2)n1 (configuration not stated)	none
N#C/C(=C\C1=C(N2CCOCC2)C(=C/c2cccc([N+](=O)[O-])c2)/CC1)C(=O)Nc1ccccc1F	MazF activator active (no result: BJeLR viability)
COc1ccc(CCN2CC(C(=O)Nc3nnc(Cc4ccccc4)s3)CC2=O)cc1OC (configuration not stated)	none (no result: VHR inh abs, 3CLpro inhibitor, BJeLR viability)
CC1CCN(C(=O)CCNS(=O)(=O)c2ccc(Cl)cc2)CC1	none
COc1ccc(-c2csc3ncnc(N4CCN(CCO)CC4)c23)cc1	VHR inh abs 56.9
COc1ccc(C(OC(=O)c2ccco2)C(=O)NC(C)(C)C)cc1 (configuration not stated)	none
CCOC(=O)C1CCN(C2=NC(=O)/C(=C/c3ccc(Cl)cc3)S2)CC1	none (no result: VHR inh abs)
Cc1ccc(C)c(OCCn2cc(/C=C(\C#N)C(=O)NCC3CCCO3)c3ccccc32)c1 (configuration not stated)	none

From PubChem
